Jurkat NFkB inh: inhibitors of induced NF-kB luciferase reporter, primary screen, TCR NF-kB activation inhibitor project, cell-based, luminescence, uHTS | inhibition, % at 4 µM | actives 0.53% (n = 330,000) | Jurkat, PMA/ionomycin-induced NF-kB luciferase reporter | AID 435003, 2010; in the data active = inhibition above about 50%
697 NFkB inh: inhibitors of PMA/ionomycin-induced NF-kB reporter, 697 cells, primary screen, B-cell NF-kB inhibitor project, cell-based, luminescence, uHTS; 697 B-cell NF-kB luciferase reporter, 16 h; inhibition, % at 4 µM; actives 0.33% (n = 330,000); in the data active = inhibition above about 35%
ANO1 block: TMEM16A chloride channel inhibitors, primary screen, cell-based, HTS. Anoctamin-1 (Mus musculus), Q8BHY3. HEK293 TMEM16A/YFP iodide influx fluorescence, ionomycin. normalized B-score (activity score, 25-100; higher = stronger inhibition) at 10 µM. actives 1.2% (n = 310,000);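 active = ratio plate-corrected score three or more library SD toward inhibition, starting fluorescence score within five deviations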;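 also: score derived from kinetic fluorescence span divided by baseline fluorescence per well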
Target sequence (Q8BHY3 whole entry, looked up): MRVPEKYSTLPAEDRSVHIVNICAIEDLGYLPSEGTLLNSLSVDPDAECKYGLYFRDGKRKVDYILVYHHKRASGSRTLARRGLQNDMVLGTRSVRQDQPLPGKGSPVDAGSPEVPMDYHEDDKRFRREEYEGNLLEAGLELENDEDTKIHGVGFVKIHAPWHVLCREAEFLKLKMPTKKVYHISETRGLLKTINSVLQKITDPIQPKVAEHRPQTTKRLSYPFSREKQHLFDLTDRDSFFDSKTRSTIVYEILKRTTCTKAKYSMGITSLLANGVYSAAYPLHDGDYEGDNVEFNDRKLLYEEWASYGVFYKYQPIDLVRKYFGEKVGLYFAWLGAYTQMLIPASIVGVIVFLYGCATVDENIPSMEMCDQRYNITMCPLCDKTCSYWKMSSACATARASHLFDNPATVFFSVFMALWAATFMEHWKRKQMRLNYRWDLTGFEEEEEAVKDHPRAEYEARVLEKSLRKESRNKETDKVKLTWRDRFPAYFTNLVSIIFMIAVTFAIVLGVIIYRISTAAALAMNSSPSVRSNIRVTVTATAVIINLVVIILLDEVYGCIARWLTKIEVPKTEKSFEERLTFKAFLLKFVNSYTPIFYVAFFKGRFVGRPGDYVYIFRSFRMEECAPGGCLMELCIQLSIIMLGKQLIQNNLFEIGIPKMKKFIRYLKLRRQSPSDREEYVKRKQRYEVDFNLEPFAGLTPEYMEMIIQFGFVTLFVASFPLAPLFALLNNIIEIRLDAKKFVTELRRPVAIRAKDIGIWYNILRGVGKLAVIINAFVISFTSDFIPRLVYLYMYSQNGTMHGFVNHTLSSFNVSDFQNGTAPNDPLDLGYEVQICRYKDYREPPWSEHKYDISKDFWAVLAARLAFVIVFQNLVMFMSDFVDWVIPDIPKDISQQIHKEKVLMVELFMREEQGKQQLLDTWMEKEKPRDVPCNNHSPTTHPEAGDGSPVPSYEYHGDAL
aSyn 5UTR inh: MLPCN primary screen, SNCA 5' untranslated region | alpha-synuclein 5'UTR reporter, inhibitor activity | inhibition, % (tested at 7.5 µM) | actives 0.82% (n = 300,000) | AID 1813, 2009; in the data active = inhibition above about 60%; inconclusive = no clear call, values can overlap the other calls;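 also: H4 neuroglioblastoma cells stably carrying SNCA 5'UTR luciferase fusion; 0% = DMSO wells and 100% = positive control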
ANO1 activ: TMEM16A chloride channel activators or potentiators, primary screen, cell-based, HTS; Anoctamin-1 (Mus musculus), Q8BHY3; HEK293 TMEM16A/YFP-H148Q/I152L, iodide quench fluorescence; active compounds read low; B-score at 10 µM; actives 0.3% (n = 340,000); AID 623877, 2012;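 active = fluorescence-ratio B-score plate-corrected deviation score at least 3 library SD below zero, with starting fluorescence score within 5 deviations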;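 also: channel opened by trigger with iodide after compound preincubation; score built on the fluorescence ratio of max minus min over baseline; more negative score means more quench and so TMEM16A activation or potentiation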
KLF5 inh: KLF5 expression inhibitors, primary screen, DLD-1 cells, luminescence; DLD-1 KLF5 promoter-luciferase reporter; inhibition, % at 5 µM; actives 0.23% (n = 290,000); AID 1700, 2009;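 active = inhibition above a per-plate limit of that plate's mean compound inhibition plus 3 SD, cut at about 60% in these data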;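 also: 0% = DMSO wells and 100% = LY294002 at 200 µM; higher means less KLF5 promoter-driven luciferase light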
697 NFkB conf: PMA/ionomycin-induced NF-kB reporter inhibitors, 697 retest, confirmation, B-cell NF-kB inhibitor project, cell-based, luminescence, single concentration | AID 449746, 2010 | inhibition, % at 4 µM | shares compounds with 697 NFkB inh | actives 35% (n = 2,000) | 697 B-cell NF-kB luciferase, 16 h; in the data active = inhibition mostly above about 28%, no sharp cut-off; inactive = mostly below about 22%
An asterisk follows results filed as active; i = inactive; u = inconclusive; x = not tested or not shown. Shown are actives, neighbours in structure and some others; about 2.5% of the full set was active somewhere.

SMILES	Jurkat NFkB inh	697 NFkB inh	ANO1 block	aSyn 5UTR inh	ANO1 activ	KLF5 inh	697 NFkB conf
COc1cc(/C=N/NC(=O)c2ccc(-n3cccc3)cc2)ccc1O	26	43*	i	17	i	-18	-24
c1ccc2nc(-c3ccc(N4CCOCC4)cc3)ccc2c1	-67	-348	i	104*	i	-48	-291
COc1ccccc1NC(=O)N1CCc2c([nH]c3ccccc23)C1C(F)(F)F (configuration not stated)	13	35*	i	2	i	-12	8
NNC(=O)Cn1c(-c2nonc2N)nc2ccccc21	-10	7	i	10	i	-7	x
COc1cc2c(cc1OC)C(C)N(C(=O)c1c(C)noc1C)CC2 (configuration not stated)	22	2	i	-25	i	-10	x
N#C/C(=C\c1cccs1)C(=O)c1ccccc1Cl	11	3	i	-11	i	-12	x
CC(C)CC(=O)Nc1ccc2oc(-c3cccnc3)nc2c1	-43	-55	i	-120	i	-100	x
CCn1c(SCC(=O)NNC(=O)c2ccccc2)nnc1-c1ccncc1	6	42*	i	7	i	0	-2
COc1ccc(C(C(=O)NC2CCCCC2)N(C(=O)c2ccco2)c2ccccc2C(C)=O)cc1OC (configuration not stated)	-14	-9	i	11	i	13	x
O=C(CCCN1C(=O)S/C(=C\c2ccccc2)C1=O)NNC(=O)c1ccccc1O	-2	67*	i	83*	i	12	50*
CC1CCCC(C)N1C(=O)COC(=O)CSc1ccc(C(N)=O)cc1[N+](=O)[O-] (configuration not stated)	6	35*	i	-2	i	x	-11
COc1ccccc1N1CCN(C(=O)c2cn(Cc3ccccc3)nc2-c2cccnc2)CC1	-5	-17	x	x	i	x	x
CCCNC(=O)CSCc1nc(-c2ccc(SC)cc2)oc1C	-11	48*	i	-31	i	-28	42*
CCC(C)NC(=O)C1CCC(CNS(=O)(=O)c2cccc3nsnc23)CC1 (configuration not stated)	3	-16	i	-14	i	-24	x
CC(C)(C)C#CC(CCc1ccccc1)OS(N)(=O)=O (configuration not stated)	-6	-39	i	2	x	-5	x
CCOc1ccc(-c2cc(CCCC(=O)NCCCOC)no2)cc1	-2	53*	i	87*	i	-31	32*
COc1ccc(Cn2c(C3CC3)nc3ccc(NC(C)=O)cc3c2=O)cc1	-131	-254	i	-121	i	-99	-199
COc1cc2sc3ccc(-c4ccc(CN5CCOCC5)cc4)cc3c(=O)c2cc1OC	-9	-99	x	x	i	x	x
NC(=O)c1nsc(C(=O)N(c2ccccc2F)C(C(=O)NCc2ccccc2)c2ccc(O)cc2)c1N (configuration not stated)	44	35*	i	34	i	10	22
CN(C)c1ccc(/C=C2/SC(=O)N(CCN=C3NS(=O)(=O)c4ccccc43)C2=O)cc1	-11	-68	i	-66	i	-20	x
O=C(NCCOC(=O)Nc1cccc2ccccc12)OCc1ccccc1	x	x	x	x	i	x	x
CCOc1ccc(-c2nc(CSCC(=O)NCC3CCCO3)c(C)o2)cc1 (configuration not stated)	9	88*	i	-1	i	-17	20
COC(=O)CCCn1nc(NC(=O)COc2ccc(F)cc2)cc1C	5	-2	i	-10	i	-18	x
